Bioassay records deposited in PubChem by National Center for Advancing Translational Sciences (NCATS).
Shown is part of a subset that was picked to be rich in hits.
Pf Dd2 growth: qHTS Primary assay for Inhibitors of Plasmodium falciparum Dd2 growth in vitro; P. falciparum Dd2 growth, SYBR Green, 72 h; Potency, µM (titrated, usually from 28.9 µM), without a hit: top-dose activity, negative = inhibition, usual class: inhibitors; 4.3% of 120,000 active; AID 1347417, 2020; active = well fitted inhibition curve with a large enough effect;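 also: plate controls were DMSO vehicle for no effect and reference drug for full effect; nearly all actives have a fitted effect of over 65% in size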
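Readout: SYBR Green fluorescence, 485 nm excitation, 535 nm emission, after ~16 h lysis at 37C. Before that, Dd2-infected red cells (2.5% hematocrit) grew 72 h with compound, 29 uM top final concentration.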
Starred values were filed as active, the others as inactive; i = inactive; ! = not confirmed by another sample; [ ] = dose if it differs, or a comment. Potency is read from the fitted curve at half-maximal effect.

SMILES | Pf Dd2 growth
Cc1c(C(=O)Nc2cc(F)ccc2F)sc2nc(-c3ccc(F)cc3)cn12 | i
CCN(Cc1ccccc1)C(=O)c1c(C)oc2ccn(Cc3ccccc3F)c(=O)c12 | i
Cn1cccc1CN1CCC2(C1)C(=O)N(Cc1ccccc1)c1ccccc12 (stereo not given) | -2.5%
COCCNC(=O)[C@H]1C[C@H](Oc2cccnc2)CN1S(=O)(=O)c1ccccc1C | -8.3%
COCCN1C(=O)C(CC(=O)NCCCn2cccn2)=C2CCCCC21 (stereo not given) | -4.2%
CN1CCC(N[C@H]2CC(C)(C)[C@@H]3C[C@@](C)(O)CC[C@]23CCC(=O)NCc2cccnc2)CC1 | 17.2%
Cc1ccc(Cl)cc1N1CCN(C(=O)C2CCN(S(=O)(=O)c3ccc4c(c3)oc(=O)n4C)CC2)CC1 | i
CCOc1ccc(NC(=O)c2c(NC(=O)c3ccccc3F)sc3c2CCC3)cc1 | i
Cc1ccccc1OCCSc1nc2ccc(NC(=O)c3cccs3)cc2s1 | 1.12µM*
CCn1c(=O)c2c(cc(C)n2C)n(CC(=O)Nc2ccccc2F)c1=O | i
COc1ccccc1NC(=O)N1CC2CC(C1)[C@H]1CCCC(=O)N1C2 (stereo not given in full) | 0.1%
O=C(CC1N=C2c3ccccc3N=C(SCC(=O)Nc3ccc(F)cc3)N2C1=O)NCc1cccs1 (stereo not given) | 17.5%
COc1ccc(CCNc2ncnc3c2CN(C2CCCNCC2)C(=O)CN3C)cc1 (stereo not given) | -18.6%
O=S(=O)(c1cccnc1)N1CCC(OC2CCN(Cc3cccnc3)CC2)CC1 | -19.5%
O=C1N[C@H](CCC(=O)N2CCC(c3nc4ccccc4[nH]3)CC2)C(=O)Nc2ccccc21 | -28.6%
CCN(C(=O)Cc1nc(-c2ccc(OC)cc2)no1)c1cccc(Cl)c1 | -29.2%
CCc1ccc(Oc2nc3c(C)cccn3c(=O)c2/C=C(\C#N)c2nc3ccccc3s2)cc1 | i
CCc1ccc(NC(=O)CSC2=Nc3ccccc3C3=NC(CC(=O)NC4CCCCC4)C(=O)N23)cc1 (stereo not given) | i
Cc1cc(O)c(C(c2ccccc2)N2CCN(C)CC2)c(=O)n1Cc1ccco1 (stereo not given) | 50.0%
COc1ccc(-c2ccccc2NC(=O)C2CCCN(Cc3c(O)cccc3OC)C2)cc1 (stereo not given) | 1.78µM*
Cn1cc(-c2cccc(CCOc3cnc4c(ccn4CC(=O)O)c3)c2)cn1 | i
O=C(Nc1nccs1)C1CC(=O)N(c2n[nH]c3ccccc23)C1 (stereo not given) | -11.3%
Cc1ccc(NC(=O)c2sc3nc(-c4cc5ccccc5oc4=O)[nH]c(=O)c3c2C)c(C)c1 | 25.1%
COc1ccc2cc(CN3CCC(N(C)C)C3)c(-c3cccc(C)c3)nc2c1 (stereo not given) | 11.2µM*
O=C(CN1C(=O)NC2(CCOCC2)C1=O)Nc1ccccc1Cl | 46.8%
SMILES | Pf Dd2 growth
CN(C)C(=O)c1ccc(CC2CC(=O)N(c3ccccc3)C2)nc1 (stereo not given) | 6.7%
CC(C)(C)OC(=O)N1CC(NCc2ccccn2)C1 | -1.5%[44.1 µM]
CCCNC(=O)C1CCN(C(=O)N2CC(C)Oc3ccccc32)CC1 (stereo not given) | 11.2%
CCOC(=O)c1ccc(N2C(=O)c3[nH]nc(-c4ccc(C)cc4)c3C2c2cccs2)cc1 (stereo not given) | 11.2µM*
O=C1NC(=NC2CCCC2)C2(CCCN([S+](=O)([O-])c3cccc(C(F)(F)F)c3)C2)N1c1cc(F)cc(F)c1 (stereo not given) | 10µM*!
NC(=O)[C@H](Cc1cccs1)NC(=O)C1=C[C@@H](NC(=O)c2cnccn2)[C@@H](O)[C@H](O)C1 | 10.1%[44.1 µM]
CCOC(=O)c1ccc(N2C(=O)c3n[nH]c(-c4ccco4)c3C2c2ccc(O)c(OCC)c2)cc1 (stereo not given) | i
COc1ccc(-c2noc([C@@H]3C[C@H](NCc4ccc(N(C)C)cc4)CN3C)n2)cc1 | 12.6µM*
O=C1CC(c2noc(-c3ccc(Cl)cc3)n2)CN1c1ccc(F)cc1 (stereo not given) | 126.0%
CCCNC(=O)NC[C@H]1O[C@@H]2C[C@@H](CC(=O)NCc3nccn3C)O[C@@H]2[C@@H]1O | 1.8%[44.1 µM]
F[C@@H]1CN(Cc2cccnc2)C[C@@H]1OCc1nc2ccccc2[nH]1 | 11.3%[44.1 µM]
Cc1ccc(N2CC(c3noc(-c4ccccc4C)n3)CC2=O)cc1 (stereo not given) | 11.4%
CC(=O)N1CCc2nc(C(C)C)nc(-c3ccc(O)cc3)c2C1 | -13.8%[44.1 µM]
COc1ccc(CNC[C@H]2O[C@H](Cc3cc(COc4ccccc4)on3)CC[C@@H]2O)cc1 | 3.98µM*
Cc1ccc(-c2nc(C(=O)NCc3ccc(F)cc3F)no2)cc1 | 59.5%
CCOc1cc(C2CC(=O)Nc3c2c(C)nn3-c2nc(C)cc(C)n2)ccc1O (stereo not given) | -28.2%
CN1CCN(c2ccc3nnc(-c4cc(C(=O)N(C)Cc5ccccc5)ccn4)n3n2)CC1 | 11.4%
CN1CC(c2ccccc2)CC2(CCN(C(=O)C3CCOCC3)CC2)C1 (stereo not given) | -9.1%
COc1ccc(C(=O)N[C@H]2C[C@@H](Cc3cc(-c4ccccc4)on3)C2(C)C)cc1 | 4.47µM*
Cc1cc(Cl)ccc1OCC(=O)N1CCC(c2n[nH]c(=O)n2-c2ccccc2)CC1 | i
CC(C)c1nc2cc(NC(=O)C[C@H]3NC(=O)c4ccccc4NC3=O)ccc2n1C | -11.0%
CCC(=O)N1CCC(Cc2ncc(C)n2C2CC2)C1 (stereo not given) | i
COc1cccc(CC(=O)NC2CCN(c3cc(-c4ccccc4)[nH]n3)CC2)c1 | i
Cc1ccc(Cl)cc1N1CCN(C(=O)c2cnn(C)c2C2CCN(C(=O)OC(C)(C)C)CC2)CC1 | 3.98µM*
Cc1ccc(S(=O)(=O)N2CCCCCC2c2nnc(C)o2)c(C)c1 (stereo not given) | i
SMILES | Pf Dd2 growth
CN1C[C@H](O)C[C@H]1c1nnc2n1CCN(Cc1ccc(F)c(F)c1)C2 | -1.9%
COCCO[C@H]1C(=O)N(C2CCN(C(=O)c3cccnc3)CC2)[C@H]1c1ccncc1 | -0.3%
C[C@H]1[C@@H]2[C@@H](O)C([C@H](C)C(=O)NC3CCCCC3)CC[C@@]2(C)CC[C@@H]1NC(=O)c1ccccn1 (stereo not given in full) | -23.0%
CNCc1ccccc1-c1ccccc1 | 11.2µM*
CCOC(=O)c1ccc(N2C(=O)c3n[nH]c(C)c3C2c2ccc(C(C)(C)C)cc2)cc1 (stereo not given) | 22.6%
CC[C@H]1CN(C(=O)c2ccnc(Cl)c2)CC[C@H]1CC(=O)NCc1cccc2ccccc12 | 30.5%
CN1C(=O)C2(CCN(C(=O)CCC3CCCCC3)CC2)c2ccccc21 | 5.01µM*
CC(C)c1nc2c(c(-c3ccc(Cl)cc3)n1)CCN([S+](=O)([O-])c1ccccc1)CC2 | 11.2µM*
CN(C)c1ncnc2sc3c(c12)CCN(Cc1ccc2cc[nH]c2c1)C3 | 1.26µM*
CCc1nc(CN2CCN(Cc3ccc(C)o3)C(CCO)C2)c(C)[nH]1 (stereo not given) | -9.7%
COC[C@H]1C[C@@H](NS(=O)(=O)c2ccccc2)[C@H](O)[C@@H]1O | 18.0%[44.1 µM]
COc1ccc(-c2n[nH]c3c2CC(=O)N(CC2CC2)C3)cc1OC | 2.1%[44.1 µM]
CCCNC(=O)[C@H]1CCC[C@H]1NC(=O)c1ccc(OC)cc1 | -14.3%
CC(C)NC(=O)C[C@@H]1C[C@H]2O[C@H](CNC(=O)NC(C)C)[C@@H](O)[C@H]2O1 | 43.6%[44.1 µM]
CCN1CCN(C(c2ccccc2Cl)c2c(O)cc(C)n(Cc3ccco3)c2=O)CC1 (stereo not given) | 10.0%
COCCc1nn2c(=O)cc(COC(=O)c3ccc(C(C)(C)C)cc3)nc2s1 | 14.1µM*
CN(C)C[C@@H]1CN(C)C[C@H]1NS(=O)(=O)c1ccc(Br)cc1 | 1.78µM*
Cc1ccc(NC(=O)Cn2c(CCC(=O)O)ccc2-c2cccs2)cc1 | 6.8%
N#CC1CCN(C(=O)c2nc(-c3cccnc3)c3cnccn23)CC1 | -16.0%[44.1 µM]
